{
  "source": "PubChem BioAssay AID1159580",
  "about": "(chemical genetic matrix, 2015)",
  "assay": "chemical genetic growth profiling, strain panel (AID 1159580);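 further: tested at 20 µM; growth read once vehicle control cultures reached saturation at 30 °C; 1 = growth at the plate median or of vehicle wells; lower values mean less growth of the strain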",
  "details": "S. cerevisiae deletion strains, growth OD",
  "note": "Several values for one entry are separate records, joined by “and”; a condition that tells them apart may be missing. Equal values may be shown once. The whole screen tested about 5,500 compounds, of which about 2,000 (36%) were called active. Roughly 18% stayed inconclusive and do not appear here. Some of the results follow. A number with no mark means an inactive call. No stated cut-off is given here; in the data, active means normalized growth mostly below about 0.91 (no sharp cut-off); inconclusive means no clear call, values can overlap the other calls; inactive means mostly above about 0.92.",
  "data": [
    {"smiles": "C[C@@H]1CC[C@@]2(OC1)OC1C(O)C3C4CC[C@H]5C[C@H](O[C@@H]6O[C@H](CO)[C@H](O[C@@H]7O[C@H](CO)[C@@H](O)[C@H](O[C@@H]8OC[C@@H](O)[C@H](O)[C@H]8O)[C@H]7O[C@@H]7O[C@H](CO)[C@H](O)[C@H](O[C@@H]8O[C@H](CO)[C@@H](O)[C@H](O)[C@H]8O)[C@H]7O)[C@H](O)[C@H]6O)[C@H](O)C[C@]5(C)C4CC[C@]3(C)C1[C@@H]2C", "note": "(stereo partly specified)", "values": [
      {"measurement": "normalized growth", "setting": "locus YAL013W, strain DEP1, hits give low values", "result": "0.0526 (active)"},
      {"measurement": "normalized growth", "setting": "locus YAL021C, strain ccr4, hits give low values", "result": 0.988},
      {"measurement": "normalized growth", "setting": "locus YAL026C, strain drs2, hits give low values", "result": 1.01},
      {"measurement": "normalized growth", "setting": "locus YAL030W, strain snc1, hits give low values", "result": 1.02},
      {"measurement": "normalized growth", "setting": "locus YBL061C, strain skt5, hits give low values", "result": 1.01},
      {"measurement": "normalized growth", "setting": "locus YBR009C, strain hhf1, hits give low values", "result": 0.942},
      {"measurement": "normalized growth", "setting": "locus YBR021W, strain FUR4, hits give low values", "result": "0.0876 (active)"},
      {"measurement": "normalized growth", "setting": "locus YBR023C, strain chs3, hits give low values", "result": 1.01},
      {"measurement": "normalized growth", "setting": "locus YBR171W, strain sec66, hits give low values", "result": 0.986},
      {"measurement": "normalized growth", "setting": "locus YBR229C, strain ROT2, hits give low values", "result": "0.0499 (active)"},
      {"measurement": "normalized growth", "setting": "locus YBR231C, strain swc5, hits give low values", "result": 0.99},
      {"measurement": "normalized growth", "setting": "locus YBR279W, strain paf1, hits give low values", "result": 1.02},
      {"measurement": "normalized growth", "setting": "locus YCL011C, strain gbp2, hits give low values", "result": 0.986},
      {"measurement": "normalized growth", "setting": "locus YCL016C, strain dcc1, hits give low values", "result": 0.995},
      {"measurement": "normalized growth", "setting": "locus YCL029C, strain bik1, hits give low values", "result": "0.0554 (active)"},
      {"measurement": "normalized growth", "setting": "locus YCL061C, strain MRC1, hits give low values", "result": 0.999},
      {"measurement": "normalized growth", "setting": "locus YCL069W, strain vba3, hits give low values", "result": 1.02},
      {"measurement": "normalized growth", "setting": "locus YCR088W, strain abp1, hits give low values", "result": 1.01},
      {"measurement": "normalized growth", "setting": "locus YDL005C, strain med2, hits give low values", "result": 1.06},
      {"measurement": "normalized growth", "setting": "locus YDL035C, strain GPR1, hits give low values", "result": "0.0509 (active)"},
      {"measurement": "normalized growth", "setting": "locus YDL040C, strain nat1, hits give low values", "result": 1.02},
      {"measurement": "normalized growth", "setting": "locus YDL074C, strain BRE1, hits give low values", "result": "0.0891 (active)"},
      {"measurement": "normalized growth", "setting": "locus YDL101C, strain DUN1, hits give low values", "result": "0.0606 (active)"},
      {"measurement": "normalized growth", "setting": "locus YDL185W, strain tfp1, hits give low values", "result": "0.0577 (active)"},
      {"measurement": "normalized growth", "setting": "locus YDL192W, strain arf1, hits give low values", "result": "0.0632 (active)"},
      {"measurement": "normalized growth", "setting": "locus YDR001C, strain nth1, hits give low values", "result": 1.02},
      {"measurement": "normalized growth", "setting": "locus YDR069C, strain doa4, hits give low values", "result": 1.03},
      {"measurement": "normalized growth", "setting": "locus YDR101C, strain arx1, hits give low values", "result": "0.0567 (active)"},
      {"measurement": "normalized growth", "setting": "locus YDR137W, strain rgp1, hits give low values", "result": "0.509 (active)"},
      {"measurement": "normalized growth", "setting": "locus YDR150W, strain NUM1, hits give low values", "result": "0.0485 (active)"},
      {"measurement": "normalized growth", "setting": "locus YDR159W, strain sac3, hits give low values", "result": "0.84 (active)"},
      {"measurement": "normalized growth", "setting": "locus YDR162C, strain NBP2, hits give low values", "result": "0.0515 (active)"},
      {"measurement": "normalized growth", "setting": "locus YDR195W, strain ref2", "result": "0.61 (active)"},
      {"measurement": "normalized growth", "setting": "locus YDR297W, strain sur2, hits give low values", "result": 1.02},
      {"measurement": "normalized growth", "setting": "locus YDR318W, strain mcm21, hits give low values", "result": "0.0561 (active)"},
      {"measurement": "normalized growth", "setting": "locus YDR334W, strain swr1, hits give low values", "result": 1.02},
      {"measurement": "normalized growth", "setting": "locus YDR335W, strain msn5, hits give low values", "result": "0.907 (active)"},
      {"measurement": "normalized growth", "setting": "locus YDR388W, hits give low values", "result": "0.0552 (active)"},
      {"measurement": "normalized growth", "setting": "locus YDR392W, strain spt3, hits give low values", "result": 0.919},
      {"measurement": "normalized growth", "setting": "locus YDR502C, strain sam2, hits give low values", "result": "0.0624 (active)"},
      {"measurement": "normalized growth", "setting": "locus YEL003W, strain gim4, hits give low values", "result": 1},
      {"measurement": "normalized growth", "setting": "locus YEL037C, strain rad23, hits give low values", "result": 1.02},
      {"measurement": "normalized growth", "setting": "locus YEL061C, strain CIN8 (second series), hits give low values", "result": 0.999},
      {"measurement": "normalized growth", "setting": "locus YER015W, strain faa2, hits give low values", "result": 1.02},
      {"measurement": "normalized growth", "setting": "locus YER016W, strain bim1, hits give low values", "result": 0.977},
      {"measurement": "normalized growth", "setting": "locus YER110C, hits give low values", "result": "0.0702 (active)"},
      {"measurement": "normalized growth", "setting": "locus YER111C, strain swi4, hits give low values", "result": "0.642 (active)"},
      {"measurement": "normalized growth", "setting": "locus YER155C, strain BEM2 (second series), hits give low values", "result": 1.01},
      {"measurement": "normalized growth", "setting": "locus YER155C, strain BEM2, hits give low values", "result": "0.0639 (active)"},
      {"measurement": "normalized growth", "setting": "locus YER167W, strain BCK2, hits give low values", "result": "0.0533 (active)"},
      {"measurement": "normalized growth", "setting": "locus YFR010W, strain ubp6, hits give low values", "result": 1.01},
      {"measurement": "normalized growth", "setting": "locus YGL078C, strain dbp3, hits give low values", "result": "0.0574 (active)"},
      {"measurement": "normalized growth", "setting": "locus YGL086W, strain mad1, hits give low values", "result": "0.0591 (active)"},
      {"measurement": "normalized growth", "setting": "locus YGL167C, strain pmr1, hits give low values", "result": "0.749 (active)"},
      {"measurement": "normalized growth", "setting": "locus YGL173C, strain kem1, hits give low values", "result": 1},
      {"measurement": "normalized growth", "setting": "locus YGL227W, strain vid30, hits give low values", "result": 1.03},
      {"measurement": "normalized growth", "setting": "locus YGL240W, strain doc1, hits give low values", "result": "0.846 (active)"},
      {"measurement": "normalized growth", "setting": "locus YGL248W, strain PDE1, hits give low values", "result": "0.0484 (active)"},
      {"measurement": "normalized growth", "setting": "locus YGL253W, strain hxk2, hits give low values", "result": 1.02},
      {"measurement": "normalized growth", "setting": "locus YGR078C, strain PAC10, hits give low values", "result": "0.0519 (active)"},
      {"measurement": "normalized growth", "setting": "locus YGR135W, strain pre9, hits give low values", "result": "0.0583 (active)"},
      {"measurement": "normalized growth", "setting": "locus YGR252W, strain gcn5, hits give low values", "result": "0.173 (active)"},
      {"measurement": "normalized growth", "setting": "locus YHR013C, strain ard1, hits give low values", "result": 1.03},
      {"measurement": "normalized growth", "setting": "locus YHR027C, strain rpn1, hits give low values", "result": 1.02},
      {"measurement": "normalized growth", "setting": "locus YHR030C, strain SLT2, hits give low values", "result": "0.0897 (active)"},
      {"measurement": "normalized growth", "setting": "locus YHR079C, strain IRE1 (second series), hits give low values", "result": "0.0526 (active)"},
      {"measurement": "normalized growth", "setting": "locus YHR079C, strain IRE1, hits give low values", "result": "0.12 (active)"},
      {"measurement": "normalized growth", "setting": "locus YHR094C, strain hxt1, hits give low values", "result": "0.0539 (active)"},
      {"measurement": "normalized growth", "setting": "locus YHR129C, strain ARP1, hits give low values", "result": "0.0547 (active)"},
      {"measurement": "normalized growth", "setting": "locus YHR142W, strain chs7, hits give low values", "result": 0.876},
      {"measurement": "normalized growth", "setting": "locus YHR200W, strain rpn10, hits give low values", "result": "0.0577 (active)"},
      {"measurement": "normalized growth", "setting": "locus YIL066C, strain RNR3, hits give low values", "result": "0.0505 (active)"},
      {"measurement": "normalized growth", "setting": "locus YIL073C, strain SPO22, hits give low values", "result": "0.119 (active)"},
      {"measurement": "normalized growth", "setting": "locus YIL125W, strain kgd1, hits give low values", "result": "0.0532 (active)"},
      {"measurement": "normalized growth", "setting": "locus YIR030C, strain dcg1, hits give low values", "result": "0.054 (active)"},
      {"measurement": "normalized growth", "setting": "locus YJL092W, strain hpr5, hits give low values", "result": 1.01},
      {"measurement": "normalized growth", "setting": "locus YJL095W, strain BCK1 (second series), hits give low values", "result": 1.01},
      {"measurement": "normalized growth", "setting": "locus YJL095W, strain BCK1, hits give low values", "result": "0.059 (active) and 0.105 (active)"},
      {"measurement": "normalized growth", "setting": "locus YJL115W, strain asf1, hits give low values", "result": 1.03},
      {"measurement": "normalized growth", "setting": "locus YJL129C, strain trk1, hits give low values", "result": 0.944},
      {"measurement": "normalized growth", "setting": "locus YJL134W, strain LCB3, hits give low values", "result": "0.0488 (active)"},
      {"measurement": "normalized growth", "setting": "locus YJL154C, strain vps35, hits give low values", "result": 1.01},
      {"measurement": "normalized growth", "setting": "locus YJL164C, strain tpk1, hits give low values", "result": 0.933},
      {"measurement": "normalized growth", "setting": "locus YJL166W, strain qcr8, hits give low values", "result": 0.969},
      {"measurement": "normalized growth", "setting": "locus YJL168C, strain set2, hits give low values", "result": "0.0534 (active)"},
      {"measurement": "normalized growth", "setting": "locus YJL187C, strain SWE1 (second series), hits give low values", "result": "0.0518 (active)"}
    ]}
  ]
}
